In PubChem BioAssay AID1508619 (National Center for Advancing Translational Sciences (NCATS), 2020):
Records with an inconclusive call do not appear. Where a call stands in place of a potency, no number is given. Calls of active or inactive are those of the source. The call rests on the fitted dose curve; in most records, active means well fitted inhibition curve with a large enough effect; inconclusive means small, poorly fitted or top-dose-only effect; inactive means no such curve, though single readings can be large or run the other way.

Test: Counterscreen qHTS for Identification of Calcium Integrin Binding Protein 1 (CIB1) Competitor
Summary of the method: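 Counterscreen FP assay: CIB1-GST 1 uM in 5 mM HEPES pH 7.4, 125 mM NaCl, 5 mM CaCl2, 0.01% Tween20, with compounds up to 114 uM for 15 min, then 100 nM FITC-labelled scrambled peptide, 15 min, polarization read ex 480/em 540.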
Potency means the concentration at half of the fitted maximal effect.

Row | SMILES | Potency
1 | CC1(C)OB(c2ccc(O)c3ncc(N4CCNCC4)cc23)OC1(C)C | 20 µM (active)
2 | O=C(O)c1ccc(O)c2ncc(-c3n[nH]nc3-c3ccccc3)cc12 | inactive
3 | NC(=O)c1ccc(O)c2ncccc12 | inactive
4 | CCOc1ccc(CCNC(C)=O)cc1OCC | inactive
5 | CCCCCCCCOc1ccccc1C(=O)Nc1ccc(C(=O)OCC[N+](C)(CC)CC)cc1 | inactive
6 | O=S(=O)(Nc1nc2ccccc2s1)c1ccc(NCc2ccc(Br)cc2O)cc1 | inactive
7 | CC(C)(C)OC(=O)CC(=O)NNC(=O)c1nc2ccccc2[nH]1 | inactive
8 | CCOC(=O)c1c(-c2ccc(C)o2)csc1NC(=O)CSc1nnnn1-c1ccccc1 | inactive
9 | CN(C)c1cnc2c(O)cccc2c1 | inactive
10 | Cc1nc(C(=O)NCC(=O)O)c(O)c2ccc(Oc3ccccc3)cc12 | inactive
11 | COc1cc(C(=O)NS(=O)(=O)c2ccccc2C)ccc1Cc1cn(C)c2ccc(NC(=O)OC3CCCC3)cc12 | inactive
12 | CCCCC(CC)CN=C(N)NC(N)=NCCCCCCN=C(N)NC(N)=NCC(CC)CCCC (centres undefined) | inactive
13 | Fc1ccc(NC(=S)Nc2nnc(-c3ccncc3)s2)cc1C(F)(F)F | inactive
14 | NC[C@@H](O)c1ccc(O)c(O)c1 | inactive
15 | O=C1CCC2=C1C1(CCCC1)N=C(Nc1nc3ccccc3o1)N2 | inactive
16 | O=C1c2ccccc2C(=O)c2c1ccc(O)c2O | 22.4 µM (active)
17 | CCCC(=O)c1cc(O)c(O)cc1O | 31.6 µM (active)
18 | COc1ccc2c(=O)n3nc(Nc4cccc(N5CCN(C)CC5)c4)sc3nc2c1 | inactive
19 | Cc1ccc(S(=O)(=O)Nc2ccc(Br)cc2C(=O)Nc2nc(-c3ccccc3)cs2)cc1 | inactive
20 | O=C(Cc1ccc(Cl)c(Cl)c1)Nc1ccc(S(=O)(=O)Nc2cccc(C(=O)O)c2)cc1 | inactive
21 | N#Cc1cnc(NS(=O)(=O)c2ccc(NC(=O)Cc3ccc(Cl)c(Cl)c3)cc2)s1 | inactive
22 | CN1CCC(N(Cc2cccs2)c2ccccc2)CC1 | inactive
23 | CCOC(=O)c1nnc(N[S+](=O)([O-])c2ccc(NC(=O)Cc3ccc(Cl)c(Cl)c3)cc2)s1 | inactive
24 | NC(=O)c1ncn([C@@H]2O[C@H](CO)[C@@H](O)[C@H]2O)c1O | inactive
25 | O=c1[nH]sc2cc(Cl)ccc12 | inactive
26 | Cc1ccc(S(=O)(=O)Nc2cnccc2C(=O)Nc2ccc(-c3nn[nH]n3)cc2)cc1 | inactive
27 | Cc1cc(C(C#N)c2ccc(Cl)cc2)c(Cl)cc1NC(=O)c1cc(I)cc(I)c1O (centres undefined) | inactive
28 | O=C(O)c1ccc(-c2ccc3ncnc(NCc4nccs4)c3c2)o1 | inactive
29 | CCc1ccc(C=C2SC(=S)NC2=O)cc1 | inactive
